Source: PubChem BioAssay AID1508600 (Functional Genomics Laboratory (NCATS/FGL), 2020)
The whole screen tested about 53,000 sequences, of which about 3,700 (7%) were called active.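 How the source made its calls: active means gene knockdowns whose robust z-score for IL-1 alpha signal is at least 2 or at most -2, so actives lie on both sides; inactive means the rest.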 This excerpt belongs to a sample that is enriched for actives.

Assay: Components of the Cytosolic LPS Sensing Pathway: Gene Identification via Genome-wide siRNA Screen;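 further: robust z of the log signal after scaling to non-targeting control siRNA wells of the plate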
Settings: RAW264.7 macrophages, IL-1a HTRF, actives lie on both sides, screened at 100 nM (by protocol), cells primed 5 h with Pam3CSK4 first
In short: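 RAW264.7; siRNA 100 nM final, RNAiMAX, 48h 37 degrees C; Pam3CSK4 5 h; LipidA + TransIT-TKO 24 h; IL-1a HTRF; CellTiter-Glo viability; robust z vs negative-control median.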

z-score, inactive:
GAAAACUCAAACAGCAUAUTT against Vmn1r216 0.833, GGCUGUCAUGCAUUAUAUGTT against Tfeb -0.535, CCUCGUUAUCCUCAUGGGATT against Alppl2 0.649, GGAAAUUGUUGUUUCCCGUTT against Sf3b3 -1.45, GGACUCCAACCACACUAUCTT against Rab4b 0.847, GCAUCAAAUAGUGGUACCUTT against Lsm14a -0.209, GGAGCUGAGAAACAAGAUUTT against Bspry -0.972, GGAUAAAGGAAAAGAAACATT against Rcvrn -1.34, CCUGCUUAUUUAUGUACGATT against Tob2 1.27, GCUGGAUGUGAAAAGAGCGTT against Aktip -0.00618, GGGUGAUGAUCUUCAGCAATT against Txnrd3 -0.616, GGGUCCAAAAGAAAAGUGUTT against Zc2hc1c 0.784, GCCCAUAAACUGAUGGUGGTT against Tbc1d24 -0.45, GCCAUGUUUAAGCAAUUGUTT against Vsx1 -0.575, GCCUUAUCCAUAUCGACUATT against Arrdc1 0.831, GGCAGACAUAAGGCUUUCUTT against Olfr1056 -0.754, GGCAUUCAUGACAAUGGCUTT against Rab1b -1.89, GGACGUGUUUUACAAAUACTT against Srsf1 -0.979, GGAGAUGGACUCACUGAUGTT against Zscan20 -1.32, GGACAUUAAGAGUGGAAAGTT against Nucb1 0.777, GGAUUUGUUUUCAGAUGUGTT against Zfp329 -1.56, CCUCAUUUAGAUGUCUUGATT against Ran -0.0987, CCUCAUUGUGUCGUCUUACTT against Zer1 -0.421, GGUGCUGAUGAAGUUCAUGTT against Ap1b1 1.47, GCUUCAGGUCAGUCUCUUCTT against Olfr1042 0.969, GGUCUCCACUGAGGACUGUTT against Ndufa2 0.284, GCGGACAUGAGUUUGAAUGTT against Bnipl -0.858, GGAGUGUUACUAGAUGUCCTT against Spns3 0.394, GCUAUGCUGUUUUAUGUGATT against Synpr 0.212, GGCAAGAAAGAAAGGCCAATT against Rps23 0.00872, CCAGUAAAAAUUGAAGGCUTT against Capza2 0.565, CCUAAGAUUUUGGAACAAATT against Cenpm -0.47, GGCGAUCAGGCAUCAUCCUTT against Aox1 -0.153, GGUCAAAACAUGUUGAAGGTT against B330016D10Rik 0.15, GCUUAUGUUAAACCAGAGATT against Syt8 0.0449, GGGCAUAUUCAAACUUGUGTT against Elf2 -1.68, CGCUAUGAAACCUCACUAATT against E2f1 -0.598, GGUAGACAAGAUCAUCGGATT against Dsc3 0.711, CCGAGAACUACCUGUGUAATT against Unc119b 0.266, GGUCUGAAAAUGGAAUACCTT against Vps13a 1.8, CCUACUCUGGUAAAACCUUTT against Immp1l -0.365, GGCACACUCACUCCUUUGATT against Mis18bp1 0.145, GGAUCCGUGCUGAAGUUUUTT against Cep20 -0.338, GGCAAGGACUCCAAGGACATT against Wdr45 -1.31, GGUUCUGGAAGUGAAGGUGTT against Prg2 -0.00973, GGAAAUAGAAGACCAGUUUTT against Srsf3 -1.43, GCUAUUAAAAUAUGGGAAGTT against Olfr1314 1.28, GGACUUUUGGCACUCUUAUTT against Snx10 0.127, GGCAAGACUAUGAAUAUAATT against Ufsp2 -0.486, GGAUGAUGACAUUCACUUATT against Ntan1 -0.619, GGACGGGAUUGAGCCUAUGTT against Eif4e 1.65, GGGAAACAGAUGAAAGAGUTT against Relch 0.0344, GGUUAUAAAACUAUGGAACTT against Map2k5 0.133, GGUUGAGUGUUUGAAGUCATT against Slc38a11 -1.9, GGUGACAUGGAUGUAGCAATT against Fcsk 1.18, CGGAAUCAUACAUUGGUUCTT against Zfp217 1.22, GGUAUUCCUCUAGAUCAGATT against Dysf 0.627, CCAUGCAGCAAAUCGAGUUTT against Klk1b5 0.912, GGGAGAAGUGCUGUGGAUUTT against Fras1 0.401, GGGUGAGUGUCGGAACUUUTT against Sema6b -0.157, CCUACUAUACAAUUCUGCUTT against Clns1a 0.556, GCCCUUUGACAAUUUGUUUTT against Stra6l -0.661, GGUUGUUAGGAAUCGAUCCTT against Rps26 0.964, GGCCAGGAAAUAUGAAAUATT against Phtf1 -0.352, GCUGCCUCUCACCAAGUAUTT against Creb3l3 -1.43, GAUGGACAAACGGAAGUGCTT against Iapp 0.322, GGAGGUGGUGCUUAAAGGUTT against Rnf122 0.41, CGUAAACAUUUCCUUCUACTT against Dmbt1 -0.718, GCAUUUCGCCUCUUUCAUATT against Elac1 -0.405, GCCUUAAUGAGGGUUAUGCTT against Fbp1 -1.11, GAUUCUCCAUUGCCCAAUGTT against Lce1i 0.0132, GGAUUAGACUGUCUUCAGCTT against Rnf144a -0.496, GGAGGACUAGUUGUGACUUTT against Aldh1a1 -0.384, GGAUCUCUCUUUCCUCCUCTT against Gli1 0.0792, GCUAGUUUCCGUCGCUUUGTT against Cpeb4 0.555, GGCCAUGAAUAUGGAGUCCTT against Cptp 0.623, UGUAACCAUGGUUACCGUGTT against Olfr1513 0.311, GGAAGAGCAUGAGUCGUUUTT against Scarb2 -0.122, GGUACUUUGGAAAGAAGAGTT against Yeats4 -1.27, GGUCAUCCGAUGCUUUGUATT against 4930515G01Rik -0.513, GCCGCUUAGAGGCUCAUCUTT against Nfe2l2 -1.86, CGGCUCGUACACAUGUGAATT against Creld2 0.199, GGACUAUUCUGAGAAUCCCTT against Olfr821 -1.69, CCCAUCGAUCCAUCACAUUTT against Olfr63 -1.47, CCUACUCGUGUCGUGAUAATT against Rxrb -0.841

z-score, active:
GGAGAGCUGCAUGAUUUCATT against Efcab2 3.67, GGUUUAUGGAGCAAGUGAUTT against Actr3 -2.07, GGUGCAAGUGCAGUUUCAATT against Fxyd6 2.38, CCCGAUUACUGGAGUUAAATT against Kbtbd7 2.32, GCUGUACACAGUGAGGAAGTT against Gcat 5.42, GGCCCAUCCUGAAACCAAATT against Wfdc15b -2.04, GGAAGAAGAUCACCAUCAUTT against Ifi204 -2.64, GGGUACAAAACUUGAACUUTT against Gins3 2.84, GGAAAUAAACCACCUCUUCTT against Olfr437 2.36, GGGUGCAUUUGAGAAGAUCTT against Casd1 4.11, GGUGCCGCACACAAACAAUTT against Hipk2 -2.02, GGACCUUGGCCUUACACAATT against Astn2 2.29, GGCAAUAACAUUCGGUAUUTT against Snrpd1 -2.29, GGGUCUCUAUGGAAUCAAUTT against Ldha 2.83, CCUGUCUGGACUUGUCUAATT against Ica1 -2.05, GGAUGUGGAAUCAUGCUAUTT against Tnpo3 2.41, GGGUAGGCAAAGUUUUCAATT against 1700029M20Rik 4.63, GGCAUUGGAUCUUCAUUUUTT against Slc18a1 2.35, GGGUAUUGCUGGACAACGUTT against Col1a1 3.85, GCAUUCAUCAGGGUUGAUUTT against Wdr20 -2.43, GGAAAGGAAUGUUCAAAUUTT against Psmb8 2.02, GCUAGGACUACAGCUGGGATT against Snrnp48 -2.56, GGAAGAGGAAUAUUACCAGTT against Marveld3 -2.16
